Drawing on PubChem BioAssay (NCI), this text covers growth inhibition for 18 compounds.

Test [1] in a line: NCI Yeast Anticancer Drug Screen. Data for the rad50 strain (AID 155).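 Further: 0% = growth of vehicle-only cultures of the same strain.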 The conditions noted are these: S. cerevisiae rad50 strain growth inhibition; at 50.0 µM; stronger effect = higher value. A digest of the protocol:
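A DNA repair-deficient yeast mutant serves as the test organism; compound-induced growth inhibition is calculated against vehicle-treated cells.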

A short description of test [2]: NCI Yeast Anticancer Drug Screen. Data for the mec2-1 strain (AID 157). The conditions noted are these: S. cerevisiae mec2-1 strain, at 50.0 µM, stronger effect = higher value. Summed up:
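Each compound was tested on mec2-1 yeast, a strain altered in DNA damage repair or cell cycle control. Growth inhibition is reported relative to vehicle.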

Test [3] can be described thus: NCI Yeast Anticancer Drug Screen. Data for the sgs1 mgt1 strain (AID 161).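 Further: 0% = growth of cultures given vehicle only.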 The conditions noted are these: S. cerevisiae sgs1 mgt1 strain, at 50.0 µM, stronger effect = higher value. A digest of the protocol:
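Inhibition of yeast growth, normalised to vehicle-treated controls, is reported for a strain bearing genetic alterations in DNA damage repair.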

Test [4] in a line: NCI Yeast Anticancer Drug Screen. Data for the cln2 rad14 strain (AID 165).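 Further: 0% = growth equal to vehicle treated cultures.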 The conditions noted are these: S. cerevisiae cln2 rad14 strain, at 50.0 µM, stronger effect = higher value. Summed up:
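Test compounds were added to cln2 rad14 yeast cultures; inhibition of growth was then determined by comparison with vehicle treatment.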

A short description of test [5]: NCI Yeast Anticancer Drug Screen. Data for the bub3 strain (AID 167). The following applies: S. cerevisiae bub3 mutant strain, at 50.0 µM, stronger effect = higher value. A digest of the protocol:
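Inhibition values come from growth of compound-treated mutant yeast normalised to vehicle-treated controls.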

Test [6] can be described thus: NCI Yeast Anticancer Drug Screen. Data for the mlh1 rad18 strain (AID 175). The conditions noted are these: S. cerevisiae mlh1 rad18 strain growth inhibition; at 50.0 µM; stronger effect = higher value. Summed up: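 Inhibition values reflect reduced growth of mutant yeast versus vehicle-treated controls following compound exposure; the mutations affect DNA damage repair.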

This is part of a sample that, as a whole, favours compounds with a hit. Of some 79,000 tested, about 15% had one in any assay. Calls of active or inactive are those of the source. No stated cut-off is given here; in the data, active means growth inhibition above about 70%; inactive means the rest.

With `Cc1csc(C)[n+]1CC(=O)c1ccccc1`, the growth inhibition in test [1] is -10% (inactive); in test [2] it was -5.45% (inactive); in test [3] it was -8.4% (inactive); in test [4], -20.2% (inactive); in test [5] it was -6.1% (inactive); in test [6], -29.1% (inactive).
For `C=C(C)Cc1c(C)c(Cl)cc(Cl)c1OC(=O)Nc1ccccc1`, the growth inhibition is 31.8% (inactive) in test [1]; 9.6% (inactive) in test [2]; 30.6% (inactive) in test [3]; 9.35% (inactive) in test [4]; 29.9% (inactive) in test [5]; 19.7% (inactive) in test [6].
Regarding `CCOC(=O)C1=C(O)CSC1=Nc1ccccc1`, the growth inhibition is -16.3% (inactive) in test [1]; 5.6% (inactive) in test [2]; -12.8% (inactive) in test [3]; -9.3% (inactive) in test [4]; -1.7% (inactive) in test [5]; 22.9% (inactive) in test [6].
With `CC(C)(Oc1ccccc1)C(=O)Sc1c(-c2ccccc2)c(=O)n(-c2ccccc2)c(=S)n1-c1ccccc1`, the growth inhibition was 13.2% (inactive) in test [1]; -14.8% (inactive) in test [2]; -15.3% (inactive) in test [3]; -5.4% (inactive) in test [4]; -13.2% (inactive) in test [5]; -6.95% (inactive) in test [6].
Turning to `CN(c1c(Cl)cccc1Cl)S(=O)(=O)c1ccccc1[N+](=O)[O-]`, the growth inhibition in test [1] was -38.5% (inactive); in test [2], -49.5% (inactive); in test [3], -15.5% (inactive); in test [4], 20% (inactive); in test [5], -1.1% (inactive); in test [6], -4.5% (inactive).
For `Clc1ccccc1-c1nnc(-c2cccc(-c3nnc(-c4ccccc4Cl)o3)n2)o1`, the growth inhibition in test [1] was -1.65% (inactive); in test [2] it was 6.75% (inactive); in test [3], -6.55% (inactive); in test [4] it was -9.1% (inactive); in test [5] it was -3.4% (inactive); in test [6], 12% (inactive).
Take `O=C(NCCO)c1cc2ccccc2cc1O`: the growth inhibition in test [1] is -1.9% (inactive); in test [2] it was -25.3% (inactive); in test [3], -10.4% (inactive); in test [4], -3.5% (inactive); in test [5] it was -17.9% (inactive); in test [6] it was 7.55% (inactive).
For the compound `Cc1cc(N=C2C=C(Nc3cc(C)on3)C(=O)c3ccccc32)no1`, the growth inhibition in test [1] was -8.9% (inactive); in test [2] it was -1.25% (inactive); in test [3], -21.4% (inactive); in test [4], 1.05% (inactive); in test [5], -14.7% (inactive); in test [6] it was 6.05% (inactive).
On to `COC(=O)COc1cc2c(cc1C(C)c1ccc(O)cc1)OCO2` (stereo not drawn), for which the growth inhibition is 98.8% (active) in test [1]; 98.5% (active) in test [2]; 99% (active) in test [3]; 99.1% (active) in test [4]; 99.2% (active) in test [5]; 98.7% (active) in test [6].
In the case of `CNC(=O)NC(c1ccc2c(c1)OCO2)c1cc2c(cc1O)OCO2` (stereo not drawn), the growth inhibition was 10.8% (inactive) in test [1]; -2.7% (inactive) in test [2]; 13.9% (inactive) in test [3]; 14.2% (inactive) in test [4]; 19.2% (inactive) in test [5]; 24.6% (inactive) in test [6].
In the case of `N=c1oc2ccccc2cc1-c1nc2ccccc2c(=O)[nH]1`, the growth inhibition in test [1] was -1.75% (inactive); in test [2], -3.25% (inactive); in test [3] it was 4.5% (inactive); in test [4] it was 11.7% (inactive); in test [5], -13.4% (inactive); in test [6] it was 17.3% (inactive).
As for `CN(C)NC(=S)Nc1ccccc1`, the growth inhibition in test [1] was -5.05% (inactive); in test [2], -0.65% (inactive); in test [3], -11.8% (inactive); in test [4] it was -36% (inactive); in test [5], -1.7% (inactive); in test [6] it was -6.15% (inactive).
For the compound `C=C1C(=O)OC2/C=C(\C)CC(O)/C=C(/C)CC(OC(=O)C(O)(CO)C(C)S)C12` (stereo not drawn), the growth inhibition in test [1] was -14% (inactive); in test [2], 6.55% (inactive); in test [3], -22.4% (inactive); in test [4], 3% (inactive); in test [5], -3.8% (inactive); in test [6] it was -22.7% (inactive).
Take `O=S(=O)(NCC(Cl)CCl)c1ccccc1` (stereo not drawn): the growth inhibition was 0.7% (inactive) in test [1]; -2.8% (inactive) in test [2]; -12.7% (inactive) in test [3]; 3.85% (inactive) in test [4]; 3.55% (inactive) in test [5]; 5% (inactive) in test [6].
For `C/C=C(/C)C1(O)CCCCC1O` (stereo not drawn), the growth inhibition is -4.2% (inactive) in test [1]; 1.15% (inactive) in test [2]; 1.2% (inactive) in test [3]; -2.7% (inactive) in test [4]; -4% (inactive) in test [5]; -11.3% (inactive) in test [6].
For `CCC1CN2CCc3cc(OC)c(OC)cc3C2CC1(O)C#N` (stereo not drawn), the growth inhibition in test [1] was 9.9% (inactive); in test [2] it was 18.9% (inactive); in test [3], -5.9% (inactive); in test [4] it was 0.6% (inactive); in test [5], 12.8% (inactive); in test [6], 39% (inactive).
Take `CCC1(CC)C(=O)C(CC)(CC)C1=O`: the growth inhibition in test [1] was 44.5% (inactive); in test [2], 28.1% (inactive); in test [3], 38% (inactive); in test [4], 20.9% (inactive); in test [5], 39.1% (inactive); in test [6], 6.55% (inactive).
As to `COC(=O)C1(CCC(C)=O)CCC(C)C1=O` (stereo not drawn), the growth inhibition was 2.55% (inactive) in test [1]; -4.5% (inactive) in test [2]; 1.2% (inactive) in test [3]; 0.2% (inactive) in test [4]; -19.6% (inactive) in test [5]; -9.8% (inactive) in test [6].
